Source: PubChem BioAssay

These molecules were tested on Noggin (protein binding on small-molecule microarray) (assay: small molecules binding Noggin protein – biochemical, 635/667 nm fluorescence, primary screen (AID 1095;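 further: score merges 667 nm feature fluorescence with signal to noise over triplicate slides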)). Conditions: 635 nm fluorescence, higher = more signal.
`C[C@]1(C(=O)NCCN2CCOCC2)c2ccccc2C(=O)N(Cc2ccc(OC(F)(F)F)cc2)[C@H]1c1ccc(CO)cc1` gave a composite z-score of 0.557.
For `[N-]=[N+]=Nc1ccccc1[C@@H]1OC(c2ccc(OCCCO)cc2)=N[C@]1(CCS(=O)(=O)c1ccccc1)C(=O)NCCN1CCOCC1`, the composite z-score was 0.038.
Work on `CC(C)CN1C(=O)[C@@]2(Cc3ccccc31)c1ccccc1C(=O)N(Cc1ccccc1C(F)(F)F)[C@H]2c1ccc(CO)cc1` yielded a composite z-score of -0.0224.
`C=CC[C@]1(C(=O)N(C)C)N=C(c2ccc(OCCCO)cc2)O[C@H]1c1ccccc1N=[N+]=[N-]` gave a composite z-score of 0.464.
`COc1cc2c(cc1OC)CN(C(=O)[C@H]1[C@@H]3C(=O)O[C@@H](c4ccccc4)[C@@H](c4ccccc4)N3[C@@H](c3ccc(OCCO)cc3)[C@]13C(=O)Nc1ccc(C#CC4(O)CCCCCC4)cc13)CC2` showed a composite z-score of 1.47.
`COCCCNC(=O)[C@@H]1c2ccccc2C(=O)N(Cc2ccccc2C(F)(F)F)[C@H]1c1ccc(CO)cc1` was tested, and the composite z-score was -0.789.
For `C=CC[C@]12N=C(c3ccc(OCCCO)cc3)O[C@H]1c1ccccc1N(C)C2=O`, the composite z-score was 0.798.
Work on `CCCC[C@@H]1C[C@H]1[C@@H](NC(=O)c1cccnc1)c1ccc(-c2ccccc2)cc1` yielded a composite z-score of 1.01.
`C[C@@H]1ON(c2ccc(C(=O)OC(C)(C)C)cc2)[C@H](c2ccc(Br)cc2)[C@H]1C(=O)N1C(=O)OC[C@H]1Cc1ccccc1` gave a composite z-score of 0.633.
`CC(C)CCC[C@@H](C)[C@H]1CC[C@@]2(C)C3=C(CC[C@]12C)[C@@]1(C)CC[C@H](OC(=O)c2ccc(Br)cc2)C(C)(C)C1CC3` (stereo partly specified) showed a composite z-score of 0.326.
For `COc1cc2c(cc1O)C(C)N(Cc1cc3c(cc1Br)OCO3)CC2` (stereo unspecified), the composite z-score was -1.03.
`COc1c(C)cc(-c2cc3c(c(Cc4ccccc4)n2)[Si](C(C)C)(C(C)C)OC3)cc1C` showed a composite z-score of 0.529.
For `CN(C)CCCN1C(=O)[C@@]2(c3ccc([N+](=O)[O-])cc3)CC(=O)N(CC34CC5CC(CC(C5)C3)C4)[C@@H]2c2ccc(CO)cc21`, the composite z-score was -0.378.
`CO[C@H]1O[C@H](CO)[C@@H](OC(=O)Nc2ccc(C(F)(F)F)cc2)[C@H](OC(=O)Nc2ccc3c(c2)OCO3)[C@H]1OC(=O)Nc1ccc2c(c1)OCO2` showed a composite z-score of 0.293.
With `NC(=O)NCC#Cc1ccc2c(c1)[C@]1(C(=O)N2)[C@H](C(=O)Nc2nc3ccccc3s2)[C@H]2C(=O)O[C@H](c3ccccc3)[C@H](c3ccccc3)N2[C@@H]1c1ccc(O)cc1` the composite z-score was 0.614.
`COCCOC(=O)N1C(=O)[C@@]2(c3cc(C#CC4(O)CCCCCC4)ccc31)[C@H](C(=O)N1CCCCCCC1)[C@H]1C(=O)O[C@H](c3ccccc3)[C@H](c3ccccc3)N1[C@@H]2c1ccc(OCCO)cc1` gave a composite z-score of 1.89.
Work on `COC(=O)[C@@]1(Cc2ccccc2)[C@H]2c3cc(C(=O)N4CCCC4)[nH]c3C[C@H]2CN1C(=O)c1ccccc1` yielded a composite z-score of -0.463.
`CCOC(=O)[C@H]1C/C=C/C[C@H](C(=O)OCC)C(=O)O[C@H]2[C@@H](OC)O[C@H](CO)[C@@H](OC(=O)CCc3ccccc3)[C@@H]2OC1=O` gave a composite z-score of 0.0226.
`Cc1ccc(F)cc1S(=O)(=O)N[C@@H]1CCN(Cc2ccc(OC(C)C)cc2)C1` gave a composite z-score of 0.313.
Molecule `COCCOC(=O)N1C(=O)[C@@]2(c3cc(C#CC4=CCCCC4)ccc31)[C@H](C(=O)N1CCN(c3ncccn3)CC1)[C@H]1C(=O)O[C@H](c3ccccc3)[C@H](c3ccccc3)N1[C@@H]2c1ccc(O)cc1` has a composite z-score of 0.568.
For `COC(=O)C1(Cc2ccccc2)C=C2C(=C(C(C)C)C(=O)C2C)CN1` (stereo unspecified), the composite z-score was -1.79.
Work on `O=C1O[C@H](c2ccccc2)[C@H](c2ccccc2)N2[C@H]1[C@@H](C(=O)O)[C@]1(C(=O)Nc3ccccc31)[C@H]2c1ccc(O)cc1` yielded a composite z-score of -0.317.
For `COc1ccc(NC(=O)O[C@H]2[C@H](OC(=O)Nc3ccc4c(c3)OCO4)[C@@H](OC(=O)Nc3ccc4c(c3)OCO4)[C@@H](OC)O[C@@H]2CO)cc1`, the composite z-score was 0.89.
Work on `COc1c(C)cc(-c2cc3c(c(-c4ccccc4)n2)[Si](C(C)C)(C(C)C)OC3)cc1C` yielded a composite z-score of -0.24.
In the case of `C[C@@H](OCc1ccccc1)C1NC(=O)[C@@]23C(=O)N[C@@H](Cc4ccccc4)C2[C@H](C)[C@@]2(C)O[C@H]2C3/C=C/C/C=C\CNC(=O)CNC1=O` (stereo partly specified), the composite z-score is reported as -0.526.
Work on `COc1ccc([Si](C)(C)[C@@H]2[C@@H](CC(=O)N3CCC[C@H]3CO)O[C@]3(C(=O)N(Cc4ccc(N5C(=O)c6cccc7cccc5c67)cc4)c4ccccc43)[C@H]2C)cc1` yielded a composite z-score of 1.41.
